# Source: PubChem BioAssay (Tox21)
# Inconclusive results are not listed. Entries that show only a call come without a potency. Activity calls are given as the source filed them. Calls follow the shape of the dose curve; as a rule, active = well fitted activation curve with a large enough effect in the repeat runs; inconclusive = weak or mixed curves, or effect the other way; inactive = no such curve, though single readings can be large or run the other way.
# Assay: qHTS assay to identify small molecule agonists of the retinoic acid receptor (RAR) signaling pathway (AID 1159553)
# Conditions: C3RL4 RARE luciferase reporter, agonist, 6 h; activation: at 73.3 µM (top of the series)
# Text: National Center for Advancing Translational Sciences [NCATS] NIH Chemical Genomics Center [NCGC] U.S. Environmental Protection Agency [EPA] National Institutes of Environmental Health Sciences [NIEHS] National Toxicology Program [NTP] Assay overview: All-trans Retinoic acid (atRA) is the potent natural metabolite of retinol and plays an important role in normal embryonic development and maintenance of cellular phenotype in adult animals. atRA is the activating ligand for the retinoic acid receptors (RARs) which form heterodimers with retinoid X receptors (RXRs) on the retinoic acid response element (RARE). Through activation of the RAR/RXRs nuclear receptors, atRA regulates the transcription of a large number of protein-coding genes and regulatory RNAs. Intracellular levels of atRA are controlled by the retinol signaling pathway (RSP) that regulates the biosynthesis and catabolism of atRA to maintain physiological levels. Chemicals that interfere with the RSP can cause abnormal intracellular levels of atRA and therefore are potential developmental toxicants. To assess compounds for the potential adverse effect on embryonic development through interfering with retinol signaling, a cell-based RARE luciferase reporter gene assay was used. C3RL4 cell line (OARSA/CFSAN/FDA, Laurel, MD) was used to screen Tox21 10K compound library for identifying activators of the RSP.
# Assay Protocol Summary: C3RL4 cells were seeded at 1,000/well in 5 uL of assay medium into white solid 1,536-well tissue culture plates (Greiner Bio-One North America Inc. Monroe, NC) using a Multidrop Combi (Thermo Scientific, Waltham, MA) dispenser. After incubation at 37 C and 5% CO2 for an overnight, 23 nL of compounds dissolved in DMSO, positive control or DMSO only were transferred by a Pintool station (Kalypsys, San Diego, CA). After 6 hr incubation at 37 C and 5% CO2, 5 uL of Amplite Luciferase reagent (AAT Bioquest Inc. Sunnyvale, CA) was added to each assay plate using a Flying Reagent Dispenser (FRD) (Aurora Discovery, San Diego, CA). Luminescence was quantified on a ViewLux plate reader (PerkinElmer, Waltham, MA) after 30 min incubation at room temperature.
# Potency is read from the fitted curve at half-maximal effect.
SMILES,Potency,activation
O=S1(=O)CCCC1,inactive,
COCC(=O)Nc1c(I)c(C(=O)NCC(O)CO)c(I)c(C(=O)N(C)CC(O)CO)c1I (stereo not given),inactive,
CC(C)COC(=O)CC(C(=O)OCC(C)C)S(=O)(=O)O (stereo not given),inactive,
O=C(Oc1ccccc1C(=O)O)c1ccccc1O,inactive,
CCCCCCCC[Si](OCC)(OCC)OCC,inactive,
CCCCOC(=O)[C@@H](C)Oc1ccc(Oc2ccc(C(F)(F)F)cn2)cc1,inactive,
CCOC(=O)OCC/C(SC(=O)OCC)=C(\C)N(C=O)Cc1cnc(C)nc1N,inactive,
CC(=O)OCCCc1ccccc1,inactive,
CCCCCCCCCOCC1CO1 (stereo not given),inactive,
O=C(O)C(=O)Nc1cccc(-c2nn[nH]n2)c1,inactive,
CO[Si](CCCS)(OC)OC,inactive,
CN[C@@H]1[C@@H](O)[C@@H](O[C@@H]2[C@H](O)[C@H](O[C@H]3OC(CN)=CC[C@H]3N)[C@@H](N)C[C@H]2N)OCC1(C)O (stereo not given in full),inactive,
C=C[Si](C)(C)O[Si](C)(C)C=C,inactive,
Nc1cc(Cl)cc(S(=O)(=O)O)c1O,inactive,
CC(C)(c1ccc(Oc2ccc3c(c2)C(=O)OC3=O)cc1)c1ccc(Oc2ccc3c(c2)C(=O)OC3=O)cc1,inactive,
C[N+](C)(C)CC(O)CCl (stereo not given),inactive,
O=C(O)c1ccc(OCCN2CCCCC2)cc1,inactive,
C[C@H](CCC(=O)NCC(=O)O)[C@H]1CC[C@H]2[C@@H]3[C@H](O)C[C@@H]4C[C@H](O)CC[C@]4(C)[C@H]3C[C@H](O)[C@]12C,inactive,
CCOC(=O)C(=O)c1csc(NC=O)n1,inactive,
NS(=O)(=O)c1cc2c(cc1Cl)NC(C(Cl)Cl)NS2(=O)=O (stereo not given),inactive,

SMILES,Potency,activation
CC(=O)c1ccc2c(c1)CCCC2,inactive,
C[Si]1(C)N[Si](C)(C)N[Si](C)(C)N1,inactive,
Cc1ccc(S(=O)(=O)NC(=O)NC2CCCCCCC2)cc1,inactive,
O=S(=O)(O)SSS(=O)(=O)O,inactive,
C1=C\CC/C=C\CC/1,inactive,
CCOC(=O)CC#N,inactive,
CCCCCCCCCCCCCCCC(=O)NCCO,inactive,
C[CH2][Ge]([Cl])([CH2]C)[CH2]C,inactive,
C[C@H](CCC(=O)O)[C@H]1CC[C@H]2[C@@H]3[C@H](O)C[C@@H]4C[C@H](O)CC[C@]4(C)[C@H]3C[C@H](O)[C@]12C,inactive,
C=CCCCCCCCCCCC,,0.0107% [at 8.36 µM] (inactive)
CCC(C)(C)C1CCC(=O)CC1,inactive,
CCOC(=O)CCCCCCCCC(=O)OCC,inactive,
C=C(C)C(=O)OC1CC(C)CC(C)(C)C1 (stereo not given),inactive,
CCCC(C)CC (stereo not given),inactive,
O=C(O)c1ccccc1C(=O)OCc1ccccc1,48.6 µM (active),
CC(=O)OCC(=O)[C@@]1(O)[C@H](OC(C)=O)C[C@H]2[C@@H]3CCC4=CC(=O)C=C[C@]4(C)[C@@]3(F)[C@@H](O)C[C@@]21C,inactive,
Nc1cc(S(=O)(=O)O)ccc1S(=O)(=O)O,inactive,
CCCCC[Si](OCC)(OCC)OCC,inactive,
NC(=O)NNC(N)=O,inactive,
O=C1CC[C@H](C(=O)N2CCCCC2)N1,inactive,
